Experimental data: the supplement of paper PMC10849652
About 7,900 targets were measured; listed, in parts, are those with a hit and a random draw of the rest. About 0.6% of all pairs of compound and target were hits.

Legend:
Assay in all cases: log2 fold change, soluble protein after heating vs DMSO (PISA); higher = thermal stabilisation; K562 cells, 10 uM, 30 min; active = over 0.2 and 3.5 SD of the protein, either way, in both replicates (recomputed)
[1] = compound: CS(=O)(=O)c1ccc(-c2cnc(N)c(C(=O)Nc3ccccc3)n2)cc1
Method in brief: (§1)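 K562 cells at 2×10^6 cells/mL were treated for 30 min with 10 μM compound, and aliquots were heated for 3 min over 48°C-58°C before pooling. Extraction used PBS with 0.5% NP-40 at 4°C, and soluble protein was the supernatant after 21,000xg for 90 min, measured by TMTpro 16plex LC-MS/MS with channel sums equalised. Thermal stability values, relative to control samples and from duplicates, are log2 fold changes.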

crizotinib = compound: C[C@@H](Oc1cc(-c2cnn(C3CCNCC3)c2)cnc1N)c1c(Cl)ccc(F)c1Cl [crizotinib]
Method in brief: as §1

[2] = compound: C[C@H](C1=CC=C(C=C1)C(=O)NC2=C3C=CNC3=NC=C2)N
Method in brief: as §1

duvelisib = compound: C[C@H](Nc1ncnc2nc[nH]c12)c1cc2cccc(Cl)c2c(=O)n1-c1ccccc1 [duvelisib]
Method in brief: as §1

gandotinib = compound: Cc1cc(Nc2cc(CN3CCOCC3)c3nc(C)c(Cc4ccc(Cl)cc4F)n3n2)n[nH]1 [gandotinib]
Method in brief: as §1

tozasertib = compound: Cc1cc(Nc2cc(N3CCN(C)CC3)nc(Sc3ccc(NC(=O)C4CC4)cc3)n2)n[nH]1 [tozasertib]
Method in brief: as §1

[3] = compound: Cc1cc(SCc2sc(-c3ccc(C(F)(F)F)cc3)nc2C)ccc1OCC(=O)O
Method in brief: as §1

doramapimod = compound: Cc1ccc(-n2nc(C(C)(C)C)cc2NC(=O)Nc2ccc(OCCN3CCOCC3)c3ccccc23)cc1 [doramapimod]
Method in brief: as §1

bafetinib = compound: Cc1ccc(NC(=O)c2ccc(CN3CC[C@H](N(C)C)C3)c(C(F)(F)F)c2)cc1Nc1nccc(-c2cncnc2)n1 [bafetinib]
Method in brief: as §1

[4] = compound: Cc1cccc(CC(=O)N2CCc3c2ccc(-c2cn(C)c4ncnc(N)c24)c3F)n1
Method in brief: as §1

nilotinib = compound: Cc1cn(-c2cc(NC(=O)c3ccc(C)c(Nc4nccc(-c5cccnc5)n4)c3)cc(C(F)(F)F)c2)cn1 [nilotinib]
Method in brief: as §1

[5] = compound: Cc1nc(Nc2n[nH]c3c2CN(C(=O)N[C@H](CN(C)C)c2ccccc2)C3(C)C)c2sccc2n1
Method in brief: as §1

dasatinib = compound: Cc1nc(Nc2ncc(C(=O)Nc3c(C)cccc3Cl)s2)cc(N2CCN(CCO)CC2)n1 [dasatinib]
Method in brief: as §1

[6] = compound: Cc1ncc(-c2ccnc(Nc3ccc(S(C)(=O)=O)cc3)n2)n1C(C)C
Method in brief: as §1

[7] = compound: Cn1cc(-c2ccc3c(c2)CCN3C(=O)Cc2cccc(C(F)(F)F)c2)c2c(N)ncnc21
Method in brief: as §1

mubritinib = compound: FC(F)(F)c1ccc(/C=C/c2nc(COc3ccc(CCCCn4ccnn4)cc3)co2)cc1 [mubritinib]
Method in brief: as §1

[8] = compound: C[C@@H]1COCCN1C2=NC(=NC(=C2)C3(CC3)S(=O)(=O)C)C4=C5C=CNC5=CC=C4
Method in brief: as §1

ispinesib = compound: Cc1ccc(C(=O)N(CCCN)[C@@H](c2nc3cc(Cl)ccc3c(=O)n2Cc2ccccc2)C(C)C)cc1 [ispinesib]
Method in brief: as §1

[9] = compound: Cn1cc(-c2ccc3nnc(C(F)(F)c4ccc5ncccc5c4)n3n2)cn1
Method in brief: as §1

tipifarnib = compound: Cn1cncc1[C@@](N)(c1ccc(Cl)cc1)c1ccc2c(c1)c(-c1cccc(Cl)c1)cc(=O)n2C [tipifarnib]
Method in brief: as §1

Measured: log2 fold change

SCLT1 (UniProt Q96NL6)
UniProt Q96NL6, sequence (Q96NL6 whole entry, looked up): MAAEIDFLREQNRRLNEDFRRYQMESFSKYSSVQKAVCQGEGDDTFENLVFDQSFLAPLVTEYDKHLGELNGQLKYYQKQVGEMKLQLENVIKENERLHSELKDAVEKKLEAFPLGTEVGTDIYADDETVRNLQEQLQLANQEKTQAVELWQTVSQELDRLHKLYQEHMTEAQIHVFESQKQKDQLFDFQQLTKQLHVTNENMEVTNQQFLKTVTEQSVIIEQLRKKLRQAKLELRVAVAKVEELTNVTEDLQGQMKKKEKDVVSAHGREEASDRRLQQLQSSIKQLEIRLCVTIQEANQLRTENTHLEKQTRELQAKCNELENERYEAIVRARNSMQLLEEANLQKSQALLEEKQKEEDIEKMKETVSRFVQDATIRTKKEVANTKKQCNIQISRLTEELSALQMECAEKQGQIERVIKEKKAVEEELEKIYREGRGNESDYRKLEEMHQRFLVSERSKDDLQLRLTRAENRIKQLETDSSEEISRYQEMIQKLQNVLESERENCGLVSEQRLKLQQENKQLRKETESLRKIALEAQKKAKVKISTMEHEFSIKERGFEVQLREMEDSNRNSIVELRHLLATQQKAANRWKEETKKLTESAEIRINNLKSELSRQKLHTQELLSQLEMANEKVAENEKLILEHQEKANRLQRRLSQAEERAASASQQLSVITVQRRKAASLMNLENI
inactive: [1] 0.148 | crizotinib 0.003 | [2] -0.081 | duvelisib 0.038 | gandotinib 0.149 | tozasertib -0.144 | [3] -0.028 | doramapimod 0.055 | bafetinib 0.087 | [4] -0.009 | nilotinib -0.099 | [5] -0.043 | dasatinib -0.052 | [6] 0.041 | [7] 0.191 | mubritinib 0.098

SCYL3 isoform 2 (UniProt Q8IZE3)
UniProt Q8IZE3, sequence (Q8IZE3 whole entry, looked up): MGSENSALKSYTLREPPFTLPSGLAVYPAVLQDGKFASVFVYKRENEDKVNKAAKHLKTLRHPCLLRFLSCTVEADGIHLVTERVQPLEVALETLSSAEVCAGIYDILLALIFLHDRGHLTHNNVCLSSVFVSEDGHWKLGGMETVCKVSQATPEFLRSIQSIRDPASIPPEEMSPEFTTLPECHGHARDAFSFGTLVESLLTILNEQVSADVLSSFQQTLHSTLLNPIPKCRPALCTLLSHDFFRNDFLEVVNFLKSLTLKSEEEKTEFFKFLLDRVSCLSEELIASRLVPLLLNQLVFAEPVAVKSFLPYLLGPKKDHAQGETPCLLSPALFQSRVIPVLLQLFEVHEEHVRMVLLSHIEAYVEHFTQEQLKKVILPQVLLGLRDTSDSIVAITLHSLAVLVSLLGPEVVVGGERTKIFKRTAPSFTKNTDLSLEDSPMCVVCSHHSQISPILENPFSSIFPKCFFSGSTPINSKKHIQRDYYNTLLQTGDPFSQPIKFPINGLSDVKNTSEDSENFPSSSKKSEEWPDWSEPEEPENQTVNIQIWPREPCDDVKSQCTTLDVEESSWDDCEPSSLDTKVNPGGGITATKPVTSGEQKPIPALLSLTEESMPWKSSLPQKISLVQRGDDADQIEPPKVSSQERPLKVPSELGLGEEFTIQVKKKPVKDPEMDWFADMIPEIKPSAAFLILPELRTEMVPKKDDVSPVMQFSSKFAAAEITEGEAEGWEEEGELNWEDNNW
inactive: crizotinib -0.118 | [8] -0.106 | [2] -0.044 | duvelisib 0.129 | gandotinib -0.069 | tozasertib -0.113 | [3] -0.024 | doramapimod -0.01 | ispinesib -0.041 | bafetinib -0.056 | [4] -0.017 | nilotinib -0.215 | [5] -0.167 | dasatinib -0.124 | [6] 0.111 | [7] -0.062 | [9] -0.05 | tipifarnib 0.044 | mubritinib 0.032

RAD50, A0A494C0Y7
inactive: [1] 0.029 | crizotinib -0.024 | [2] 0.204 | duvelisib 0.067 | gandotinib 0.021 | tozasertib -0.042 | [3] 0.054 | doramapimod 0.034 | ispinesib -0.054 | bafetinib -0.022 | [4] -0.249 | dasatinib 0.028 | [7] -0.012 | [9] 0.016 | tipifarnib 0.058 | mubritinib 0.167

SDCBP isoform 2 (UniProt O00560)
UniProt O00560, sequence (O00560 whole entry, looked up): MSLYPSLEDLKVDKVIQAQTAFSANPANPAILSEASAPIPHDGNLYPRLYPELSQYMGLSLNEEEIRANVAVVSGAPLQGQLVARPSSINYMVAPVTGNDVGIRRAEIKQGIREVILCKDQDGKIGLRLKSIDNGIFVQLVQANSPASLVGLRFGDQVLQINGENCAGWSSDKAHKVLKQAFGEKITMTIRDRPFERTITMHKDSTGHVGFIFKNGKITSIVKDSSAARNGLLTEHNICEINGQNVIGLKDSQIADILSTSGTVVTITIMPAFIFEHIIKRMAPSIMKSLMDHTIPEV
inactive: [1] 0.093 | [8] -0.108 | duvelisib 0.019 | gandotinib 0.058 | tozasertib 0.045 | [3] 0.069 | ispinesib -0.185 | bafetinib -0.298 | [4] -0.066 | nilotinib 0.108 | [5] -0.219 | dasatinib -0.083 | [6] -0.205 | [9] -0.085 | tipifarnib 0.109 | mubritinib 0.033

SAFB2 (UniProt K7EQU4)
inactive: crizotinib -0.244 | [8] 0.275 | doramapimod -0.04 | bafetinib -0.053 | nilotinib 0.155 | [5] 0.162 | [6] -0.113

SERINC1 (UniProt Q9NRX5)
UniProt Q9NRX5, sequence (Q9NRX5 whole entry, looked up): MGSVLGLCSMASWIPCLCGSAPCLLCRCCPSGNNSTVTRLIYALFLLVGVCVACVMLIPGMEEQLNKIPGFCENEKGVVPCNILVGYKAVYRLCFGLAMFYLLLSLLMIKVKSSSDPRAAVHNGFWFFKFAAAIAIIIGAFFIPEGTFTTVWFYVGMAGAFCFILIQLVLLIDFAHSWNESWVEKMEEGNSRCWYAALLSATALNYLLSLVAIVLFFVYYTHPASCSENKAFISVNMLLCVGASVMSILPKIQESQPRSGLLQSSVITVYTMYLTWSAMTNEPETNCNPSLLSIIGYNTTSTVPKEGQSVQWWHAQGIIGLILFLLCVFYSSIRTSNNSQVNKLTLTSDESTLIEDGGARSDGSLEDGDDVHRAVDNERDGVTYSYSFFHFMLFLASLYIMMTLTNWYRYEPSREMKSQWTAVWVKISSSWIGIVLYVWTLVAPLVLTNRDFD
inactive: [1] 0.075 | crizotinib -0.197 | [8] 0.037 | duvelisib 0.03 | tozasertib 0.125 | [3] -0.016 | doramapimod 0.068 | ispinesib -0.048 | bafetinib -0.135 | nilotinib 0.121 | [5] 0.081 | dasatinib -0.034 | [6] -0.064 | [9] 0.054 | tipifarnib -0.112 | mubritinib 0.057

RBMY1E (UniProt A6NEQ0)
UniProt A6NEQ0, sequence (A6NEQ0 whole entry, looked up): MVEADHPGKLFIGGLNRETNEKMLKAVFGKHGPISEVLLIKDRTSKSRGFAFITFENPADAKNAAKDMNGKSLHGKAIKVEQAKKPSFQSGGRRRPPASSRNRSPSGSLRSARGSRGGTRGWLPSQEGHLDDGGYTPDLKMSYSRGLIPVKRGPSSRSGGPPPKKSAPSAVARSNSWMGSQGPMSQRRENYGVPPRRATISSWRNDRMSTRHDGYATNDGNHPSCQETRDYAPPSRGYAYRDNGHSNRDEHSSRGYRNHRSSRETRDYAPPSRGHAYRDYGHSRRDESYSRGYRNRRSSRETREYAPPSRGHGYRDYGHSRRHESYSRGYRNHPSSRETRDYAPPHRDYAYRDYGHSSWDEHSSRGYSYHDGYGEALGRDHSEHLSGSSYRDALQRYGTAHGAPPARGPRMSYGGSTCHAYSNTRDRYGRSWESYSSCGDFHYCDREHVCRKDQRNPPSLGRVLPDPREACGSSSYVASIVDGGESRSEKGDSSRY
inactive: crizotinib -0.122 | [2] -0.12 | gandotinib -0.137 | tozasertib 0.113 | doramapimod -0.007 | ispinesib -0.148 | bafetinib -0.041 | [4] 0.219 | nilotinib 0.009 | [5] -0.038 | [6] 0.026 | [7] 0.29 | [9] -0.164 | tipifarnib -0.016 | mubritinib 0.192

RPS3A (UniProt D6R9B6)
inactive: [1] -0.014 | duvelisib -0.015 | tozasertib -0.134 | [3] 0.069 | dasatinib 0.155

SLC1A3 (UniProt P43003)
UniProt P43003, sequence (P43003 whole entry, looked up): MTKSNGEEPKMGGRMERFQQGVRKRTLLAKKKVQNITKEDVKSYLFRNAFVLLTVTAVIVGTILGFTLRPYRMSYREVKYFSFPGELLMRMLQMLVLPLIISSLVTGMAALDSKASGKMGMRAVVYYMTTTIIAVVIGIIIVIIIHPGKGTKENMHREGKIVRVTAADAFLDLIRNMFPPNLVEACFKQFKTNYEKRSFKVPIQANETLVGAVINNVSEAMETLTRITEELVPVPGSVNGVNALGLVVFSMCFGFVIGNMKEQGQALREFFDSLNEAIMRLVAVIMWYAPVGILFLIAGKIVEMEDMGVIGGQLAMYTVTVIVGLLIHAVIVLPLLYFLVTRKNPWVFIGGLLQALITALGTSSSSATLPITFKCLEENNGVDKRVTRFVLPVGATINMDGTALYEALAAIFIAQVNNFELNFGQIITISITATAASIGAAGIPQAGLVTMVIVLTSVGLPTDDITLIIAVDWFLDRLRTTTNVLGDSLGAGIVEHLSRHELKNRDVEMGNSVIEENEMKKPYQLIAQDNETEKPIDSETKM
inactive: [8] 0.167 | [2] -0.039 | duvelisib -0.084 | gandotinib -0.042 | tozasertib -0.194 | [3] 0.201 | ispinesib 0.126 | bafetinib -0.051 | [4] 0.013 | nilotinib 0.131 | [5] -0.063 | dasatinib -0.203 | [6] -0.077 | [7] 0.133 | [9] -0.009 | tipifarnib 0.054 | mubritinib 0.096

RUFY3 isoform 3 (UniProt Q7L099)
UniProt Q7L099, sequence (Q7L099 whole entry, looked up): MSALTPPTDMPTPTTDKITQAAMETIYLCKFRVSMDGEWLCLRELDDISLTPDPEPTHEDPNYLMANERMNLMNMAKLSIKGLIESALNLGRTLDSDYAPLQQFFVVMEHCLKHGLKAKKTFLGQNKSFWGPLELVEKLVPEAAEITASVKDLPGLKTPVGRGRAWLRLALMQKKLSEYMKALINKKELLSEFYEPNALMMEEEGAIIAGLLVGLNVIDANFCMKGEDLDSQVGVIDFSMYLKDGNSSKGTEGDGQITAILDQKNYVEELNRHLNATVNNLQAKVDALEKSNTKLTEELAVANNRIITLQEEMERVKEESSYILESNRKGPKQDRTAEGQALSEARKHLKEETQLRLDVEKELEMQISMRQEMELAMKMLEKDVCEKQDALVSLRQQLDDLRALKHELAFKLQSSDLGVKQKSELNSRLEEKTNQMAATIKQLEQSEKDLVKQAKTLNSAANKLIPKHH
inactive: [1] 0.017 | crizotinib 0.007 | [2] -0.085 | duvelisib -0.073 | gandotinib -0.012 | tozasertib 0.002 | doramapimod -0.057 | ispinesib -0.048 | [4] -0.018 | nilotinib -0.16 | [5] 0.045 | dasatinib -0.271 | [6] 0.052 | [7] 0.024 | [9] 0.134 | tipifarnib -0.116 | mubritinib 0.043
active: [3] 0.617

RBM6 (UniProt P78332)
UniProt P78332, sequence (P78332 whole entry, looked up): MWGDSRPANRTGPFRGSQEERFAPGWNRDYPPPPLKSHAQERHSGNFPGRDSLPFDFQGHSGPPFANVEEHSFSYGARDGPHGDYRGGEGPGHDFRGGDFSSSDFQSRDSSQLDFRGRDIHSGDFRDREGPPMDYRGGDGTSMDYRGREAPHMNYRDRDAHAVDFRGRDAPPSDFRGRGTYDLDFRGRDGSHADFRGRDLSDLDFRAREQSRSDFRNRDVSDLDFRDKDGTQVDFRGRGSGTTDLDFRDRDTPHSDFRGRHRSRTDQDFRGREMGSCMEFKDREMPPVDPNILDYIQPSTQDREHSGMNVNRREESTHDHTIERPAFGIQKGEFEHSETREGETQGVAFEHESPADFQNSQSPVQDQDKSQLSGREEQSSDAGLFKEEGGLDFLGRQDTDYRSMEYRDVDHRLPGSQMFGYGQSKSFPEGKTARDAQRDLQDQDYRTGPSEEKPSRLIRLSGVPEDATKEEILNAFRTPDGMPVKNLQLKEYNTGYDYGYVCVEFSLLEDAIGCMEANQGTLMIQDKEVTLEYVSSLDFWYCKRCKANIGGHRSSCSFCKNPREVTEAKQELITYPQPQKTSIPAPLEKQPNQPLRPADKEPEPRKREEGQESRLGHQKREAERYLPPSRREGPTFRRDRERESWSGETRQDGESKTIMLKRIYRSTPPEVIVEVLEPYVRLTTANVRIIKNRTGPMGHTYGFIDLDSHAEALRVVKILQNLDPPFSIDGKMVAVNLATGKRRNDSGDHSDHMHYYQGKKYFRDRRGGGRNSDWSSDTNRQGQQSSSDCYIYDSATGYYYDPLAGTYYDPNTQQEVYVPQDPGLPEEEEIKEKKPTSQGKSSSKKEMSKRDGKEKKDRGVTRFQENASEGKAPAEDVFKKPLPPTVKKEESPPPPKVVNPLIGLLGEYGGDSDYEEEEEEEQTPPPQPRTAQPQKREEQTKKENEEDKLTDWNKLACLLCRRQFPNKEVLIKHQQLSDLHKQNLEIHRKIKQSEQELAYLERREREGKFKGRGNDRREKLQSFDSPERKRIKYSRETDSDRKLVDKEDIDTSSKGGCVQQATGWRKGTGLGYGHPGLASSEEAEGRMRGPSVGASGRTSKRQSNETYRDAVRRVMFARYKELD
inactive: [1] 0 | crizotinib 0.148 | [2] 0.013 | duvelisib -0.154 | gandotinib -0.043 | tozasertib -0.094 | [3] -0.183 | doramapimod 0.032 | [4] -0.048 | nilotinib 0.062 | [5] -0.109 | dasatinib 0.025 | [6] -0.194 | [7] -0.052 | tipifarnib 0.028 | mubritinib -0.072
